# According to PubChem BioAssay (NCATS):
# Where “and” joins values, the source holds several entries; their conditions need not be identical. Equal values may be shown once. Values without a mark were called inactive. Inconclusive results are not listed. Calls of active or inactive are those of the source. Unless noted, calls come from the whole dose curve; as a rule, active = well fitted curve in the direction sought with a large enough effect; inconclusive = small, poorly fitted or top-dose-only effect, or another doubt; inactive = no such curve, though single readings can be large; an effect the other way counts as inactive or inconclusive. Where a SMILES comes first, the peptide text is derived from it. Bridges are numbered along the chain shown (N, C = ends). [ ]: non-standard residue; d: D form. Orn = NCCC[C@H](N)C(=O)O; Mpa = O=C(O)CCS
# Key:
# [1] = Drug repurposing screens with cells derived from glioblastoma tumor samples (AID 1345199); details: GBM patient neurospheres viability, ATP luminescence, 48 h; note: nearly all actives have a fitted effect of over 40% in size; note: potency is the fitted concentration of half-maximal effect; for activity, negative = cell killing: % is set by controls: 0 for no effect and ±100 for the full control effect
# Method in brief: (§1)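 Primary testing used CD133+ neurospheres from four GBM patients, seven concentrations, 48 h exposure and ATP-based viability; confirmation added three slower-growing patient lines.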
# astro = control astrocytes; assay: as above; details: viability, ATP luminescence, 48 h; series mostly up to 45.9 µM
# Method in brief: as §1
# [2] = qHTS assay to identify inhibitors of the type 1 interferon - major histocompatibility complex class I in skeletal muscle: Counter screen cell viability and HiBit confirmation (AID 1347412); details: iHSKM muscle cells + IFN-b, HiBiT or CellTiter-Glo, 24 h; for activity change, negative = inhibition: at 45.9 µM (top of the series); note: potency is the fitted concentration of half-maximal effect; for activity change, negative = inhibition: % is set by controls: 0 for no effect and ±100 for the full control effect; for all read-outs here: nearly all actives have a fitted effect of over 60% in size
# Method in brief: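 Myoblasts (C25cl48, HLA-B HiBiT) seeded in medium without dexamethasone, IFN-b 4 ng/ml added except unstimulated columns; 1 hr later compounds pinned (12-pt 1:3, top 46 uM final). Incubated 24 hrs, lysed 10 min, luminescence measured.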
# [3] = molecular target: Nuclear receptor subfamily 1 group I member 2 (Rattus norvegicus) (UniProt Q9R1A7); assay: qHTS assay for small molecule activators of the rat pregnane X receptor (rPXR) signaling pathway (AID 651751; call rule not given here; note: 0% is about no effect); details: rPXR reporter cells, luciferase (One-Glo), 24 h
# Nuclear receptor subfamily 1 group I member 2 (Rattus norvegicus), sequence (Q9R1A7 whole entry, looked up): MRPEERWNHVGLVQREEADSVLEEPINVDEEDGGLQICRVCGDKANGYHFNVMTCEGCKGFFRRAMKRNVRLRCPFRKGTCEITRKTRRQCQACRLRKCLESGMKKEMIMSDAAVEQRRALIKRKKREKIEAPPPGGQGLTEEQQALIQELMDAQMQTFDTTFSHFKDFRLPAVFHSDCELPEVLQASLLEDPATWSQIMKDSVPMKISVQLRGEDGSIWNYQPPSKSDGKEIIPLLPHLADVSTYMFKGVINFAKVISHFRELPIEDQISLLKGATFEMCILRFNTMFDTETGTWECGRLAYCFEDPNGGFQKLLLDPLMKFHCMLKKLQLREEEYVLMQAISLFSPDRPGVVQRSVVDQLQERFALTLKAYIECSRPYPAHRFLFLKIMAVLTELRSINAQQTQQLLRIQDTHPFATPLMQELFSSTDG
# [4] = qHTS assay for small molecule activators of the human pregnane X receptor (PXR) signaling pathway (AID 720659; call rule not given here; note: 0% is about no effect); details: DPX-2 HepG2 CYP3A4-luciferase, 24 h; series mostly up to 92.3 µM
# [5] = at 45.9 µM (top of the series), tumour line B
# [6] = at 45.9 µM (top of the series), tumour line D
# [7] = at 46.1 µM (top of the series), tumour line C
compound,measurement,setting,value
COCC1=C(C(=O)OC(C)OC(=O)OC(C)C)N2C(=O)[C@@H](NC(=O)/C(=N\OC)c3csc(N)n3)[C@H]2SC1 (stereo not given in full),"activity, negative = cell killing",[1]; [5],-23.6% and -15.3%
same,"activity, negative = cell killing",[1]; [6],14.5% and -3.43%
same,"activity, negative = cell killing","[1]; at 46 µM (top of the series), tumour line A",-24.7%
same,"activity, negative = cell killing",[1]; [7],0.117% and 4.67%
same,Potency,astro,inactive
CN1CCN(C2=Nc3ccccc3Cc3ccccc32)CC1,"activity, negative = cell killing",[1]; [5],-12%
same,"activity, negative = cell killing",[1]; [6],-12.4%
same,"activity, negative = cell killing",[1]; [7],-28.3%
same,Potency,[1]; tumour line A,31.6 µM (active)
same,Potency,astro,inactive
COc1ccc(C(=O)Nc2ccccc2CCC2CCCCN2C)cc1 (stereo not given),"activity, negative = cell killing",[1]; [5],-11.1%
same,"activity, negative = cell killing",[1]; [6],-17.7%
same,"activity, negative = cell killing",[1]; [7],-23.4%
same,Potency,[1]; tumour line A,10 µM (active)
same,Potency,astro,inactive
O=P(O)(O)OC(Cn1cncn1)(Cn1cncn1)c1ccc(F)cc1F,"activity, negative = cell killing",[1]; [5],-3.57%
same,"activity, negative = cell killing",[1]; [6],-9.38%
same,"activity, negative = cell killing",[1]; [7],14%
same,Potency,astro,inactive
O=C(O)c1cccc(/C=C2/C[C@@H]3[C@@H](/C=C/[C@@H](O)C4CCCCC4)[C@H](O)C[C@@H]3O2)c1,"activity, negative = cell killing",[1]; [5],-4.9%
same,"activity, negative = cell killing",[1]; [6],-11.8%
same,"activity, negative = cell killing",[1]; [7],-8.79%
same,Potency,astro,inactive
C/C=C1\NC(=O)[C@H]2CSSCC/C=C/[C@H](CC(=O)N[C@H](C(C)C)C(=O)N2)OC(=O)C(C(C)C)NC1=O (stereo not given in full),Potency,astro,0.708 µM (active)
COc1cccc(OCCCN)c1-c1cc(Nc2cnc(C#N)cn2)n[nH]1,Potency,[2]; HiBiT,15.7 µM (active)
same,Potency,[2]; Viability,17.6 µM (active)
CCOc1ccc(C[C@H]2NC(=O)CCSSC[C@@H](C(=O)N3CCC[C@H]3C(=O)N[C@@H](CCCN)C(=O)NCC(N)=O)NC(=O)[C@H](CC(N)=O)NC(=O)[C@H]([C@@H](C)O)NC(=O)[C@H]([C@@H](C)CC)NC2=O)cc1 ([Mpa][dY](Et)ITNCP[Orn]G-NH2; disulfide 1-6),"activity, negative = cell killing",[1]; [5],-9.93%
same,"activity, negative = cell killing",[1]; [6],-4.59%
same,"activity, negative = cell killing",[1]; [7],3.43%
same,Potency,astro,inactive
C[N+](C)(CCCCCC[N+](C)(C)C1c2ccccc2-c2ccccc21)C1c2ccccc2-c2ccccc21,Potency,astro,inactive
COc1ccc(CNc2nc(N(CCO)CCO)nc3c2ncn3C(C)C)cc1,Potency,[2]; HiBiT,5.57 µM (active)
same,"activity change, negative = inhibition",[2]; Viability,13%
COC(C)=O,"activity, negative = cell killing",[1]; [5],-2.89%
same,"activity, negative = cell killing",[1]; [6],6.97%
same,"activity, negative = cell killing",[1]; [7],7.29%
same,max response,[3],5.57%
same,outcome,[4],inactive
O=C(Cn1c(=O)sc2ccc(Cl)cc21)N1CCN(CCO)CC1,"activity, negative = cell killing",[1]; [5],-0.42%
same,"activity, negative = cell killing",[1]; [6],-6.64%
same,"activity, negative = cell killing",[1]; [7],15.7%
same,Potency,astro,inactive
COc1cc([C@@H]2c3cc4c(cc3C(O[C@@H]3O[C@@H]5COC(c6cccs6)O[C@H]5[C@H](O)[C@H]3O)C3COC(=O)[C@@H]32)OCO4)cc(OC)c1O (stereo not given in full),Potency,astro,12.6 µM (active)
CNC[C@@H]1CC[C@@H](N)[C@@H](O[C@H]2[C@H](O)[C@@H](O[C@H]3OC[C@](C)(O)[C@H](NC)[C@H]3O)[C@H](N)C[C@@H]2N)O1,"activity, negative = cell killing",[1]; [5],-14.4%
same,"activity, negative = cell killing",[1]; [6],-20.8%
same,"activity, negative = cell killing",[1]; [7],16.1%
same,Potency,astro,inactive
COC(=O)Nc1cc(Nc2cc(NC3CC3)c3ncc(C#N)n3n2)c(Cl)c(N2CCN(C)CC2)c1,Potency,[2]; HiBiT,7.01 µM (active)
same,Potency,[2]; Viability,17.6 µM (active)
CCCCCCCC/C=C\CCCCCCCC(=O)OC[C@@H](O)[C@H]1OC[C@H](O)[C@H]1O,"activity, negative = cell killing",[1]; [5],-4.65%
same,"activity, negative = cell killing",[1]; [6],1.42%
same,max response,[3],1.88%
same,outcome,[4],inactive
CN[C@@H]1CCc2[nH]c3ccc(C(N)=O)cc3c2C1,"activity, negative = cell killing",[1]; [5],-9.15%
same,"activity, negative = cell killing",[1]; [6],-11.6%
same,"activity, negative = cell killing",[1]; [7],28.3%
same,Potency,astro,inactive
NCCC(=O)[N-][C@@H](Cc1cnc[nH]1)C(=O)O.[Zn],"activity, negative = cell killing",[1]; [5],-11.4%
same,"activity, negative = cell killing",[1]; [6],-14.7%
same,"activity, negative = cell killing",[1]; [7],0.418%
same,Potency,astro,inactive
C=CCNC1=C2C[C@@H](C)C[C@H](OC)[C@H](O)[C@@H](C)/C=C(\C)[C@H](OC(N)=O)[C@@H](OC)/C=C\C=C(/C)C(=O)NC(=CC1=O)C2=O,Potency,[2]; HiBiT,0.0701 µM (active)
Cc1ccc(/C(=C\CN2CCCC2)c2cccc(/C=C/C(=O)O)n2)cc1,"activity, negative = cell killing",[1]; [7],-12.4%
same,Potency,[1]; tumour line A,35.5 µM (active)
same,Potency,astro,22.4 µM (active)
CO[C@H]1C[C@H](O[C@H]2[C@H](C)O[C@@H](O[C@@H]3/C(C)=C/C[C@@H]4C[C@@H](C[C@]5(C=C[C@H](C)[C@@H](C6CCCCC6)O5)O4)OC(=O)[C@@H]4C=C(C)[C@@H](O)[C@H]5OC/C(=C\C=C\[C@@H]3C)[C@]54O)C[C@@H]2OC)O[C@@H](C)[C@@H]1O,Potency,astro,17.8 µM (active)
CCC(C)C(C(=O)OCC[N+](C)(CC)CC)c1ccccc1 (stereo not given),"activity, negative = cell killing",[1]; [5],-18.7%
same,"activity, negative = cell killing",[1]; [6],-27.8%
same,Potency,[1]; tumour line A,11.2 µM (active)
same,Potency,astro,inactive
CCC(c1ccccc1)c1noc(CCN(CC)CC)n1 (stereo not given),"activity, negative = cell killing",[1]; [5],-14.3%
same,"activity, negative = cell killing",[1]; [6],-10.2%
same,"activity, negative = cell killing",[1]; [7],-2.54%
same,Potency,astro,inactive
C=CS(=O)(=O)O,"activity, negative = cell killing",[1]; [5],-2.55%
same,"activity, negative = cell killing",[1]; [6],-4.12%
same,"activity, negative = cell killing",[1]; [7],-10.9%
same,Potency,astro,inactive
OC(CN1CCCCC1)c1cc(-c2ccccc2)on1 (stereo not given),"activity, negative = cell killing",[1]; [5],-15.5%
same,"activity, negative = cell killing",[1]; [6],-0.851%
same,"activity, negative = cell killing",[1]; [7],5.87%
same,Potency,astro,inactive
NC(=O)c1cnc(N[C@@H]2CCCC[C@@H]2N)nc1Nc1cccc(-n2nccn2)c1,"activity change, negative = inhibition",[2]; Viability,-17.1%
NCCCNCCCCNC(=O)C(O)NC(=O)CCCCCCN=C(N)N (stereo not given),"activity, negative = cell killing",[1]; [5],-10.7%
same,"activity, negative = cell killing",[1]; [7],-21.3%
same,Potency,astro,inactive
N#Cc1ccnc(Nc2cc(C3CCN(C4COC4)CC3)cc(N3CCC(F)(F)C3)n2)c1,Potency,[2]; HiBiT,3.52 µM (active)
CC(C)(C)CC(=O)OCC(=O)[C@@]12OC(C)(C)O[C@@H]1C[C@H]1[C@@H]3CCC4=CC(=O)C=C[C@]4(C)[C@@]3(F)[C@@H](O)C[C@@]12C,"activity, negative = cell killing",[1]; [5],-19.8%
same,"activity, negative = cell killing",[1]; [7],-0.929%
same,Potency,astro,inactive
